AmpC nodet inh – Promiscuous and Specific Inhibitors of AmpC Beta-Lactamase (assay without detergent); Potency, µM (doses to about 28.7 µM), inactives show top-dose activity change, negative = inhibition; 1.8% of 71,000 active; AID 585, 2007; P00811; AmpC nitrocefin hydrolysis, absorbance 480 nm, no detergent; note: % of control where 0% means no effect
Target sequence (P00811 whole entry, looked up): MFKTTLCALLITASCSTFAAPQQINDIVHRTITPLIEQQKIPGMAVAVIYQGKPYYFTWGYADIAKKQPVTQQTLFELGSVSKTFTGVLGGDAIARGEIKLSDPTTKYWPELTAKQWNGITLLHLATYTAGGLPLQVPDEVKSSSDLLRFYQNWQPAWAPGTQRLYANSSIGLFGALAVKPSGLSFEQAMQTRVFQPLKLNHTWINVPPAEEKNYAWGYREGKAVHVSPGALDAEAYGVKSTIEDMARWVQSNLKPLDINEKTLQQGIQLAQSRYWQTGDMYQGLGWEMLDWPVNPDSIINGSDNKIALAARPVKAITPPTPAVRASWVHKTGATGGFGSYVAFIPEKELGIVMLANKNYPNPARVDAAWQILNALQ
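Enzyme, pH 7.0 phosphate. Compound titrations were pre-incubated with AmpC for 15 min at room temperature before nitrocefin (stock 800 uM) addition; product formation was recorded at 480 nm every 20 s for 4 min.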
LT uptake inh – qHTS Assay for Anthrax Lethal Toxin Internalization. Cells, anthrax lethal toxin internalization, FRET ratio (460/530). Potency, µM (top dose mostly 40 µM), for inactives: at the highest dose activity change, negative = inhibition, hits mostly inhibitors. 0.67% of 70,000 active. AID 912, 2007; note: % is set by controls: 0 for no effect and ±100 for the full control effect; nearly all actives have a fitted effect of over 50% in size
AmpC det inh – Promiscuous and Specific Inhibitors of AmpC Beta-Lactamase (assay with detergent). P00811. purified AmpC, nitrocefin hydrolysis with detergent. Potency, µM (doses to about 28.7 µM), inactives show at the top dose activity change, negative = inhibition. 0.09% of 71,000 active; active = well fitted curve in the direction sought with a large enough effect; inconclusive = small, poorly fitted or top-dose-only effect; note: % is set by controls: 0 for no effect and ±100 for the full control effect
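E. coli AmpC (5.3 nM) in 20 mM phosphate pH 7.0 with 0.01% Triton X-100, preincubated 15 min RT with compound; nitrocefin (2 uL of 800 uM stock) hydrolysis followed by 480 nm absorbance every 20 s over 4 min.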
SmPrx2 inh – Schistosoma Mansoni Peroxiredoxins (Prx2); S. mansoni Prx2 activity coupled to TGR/GSH (TGR is thioredoxin glutathione reductase), NADPH fluorescence loss, qHTS; Potency, µM; 0.07% of 65,000 active
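Coupled assay in which S. mansoni TGR passes NADPH reducing equivalents via glutathione to Prx2, which reduces H2O2. Compounds were preincubated 15 min at room temperature with 25 nM TGR/50 nM Prx2 mix. Kinetic NADPH fluorescence loss (ex 365/em 450 nm) was monitored.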
* = called active by the depositor; ? = inconclusive; nt = no result shown; ! = repeats disagree; [ ] = remark or other dose. This is a sample that favours compounds with a hit; in the whole collection about 2.4% have one here. Unless noted, calls come from the whole dose curve. Potency is the fitted concentration of half-maximal effect.

SMILES	AmpC nodet inh	LT uptake inh	AmpC det inh	SmPrx2 inh
COc1ccc2ccccc2c1C1CC(=O)N2CN(C)CSC2=C1C#N (configuration not stated)	26%	-28%	-7%	>57
CSC([N-]/N=C/c1cccc(C)n1)=[S]=[Cu].CS[C@H]([S-])[N-]/N=C/c1cccc(C)n1	6%[5.75 µM]	?	-5%[5.75 µM]	>11
Cc1ccc(S(=O)(=O)NCCn2c(C)cc3ccccc32)cc1	16µM*[single pt active]	-9%	-3%	>57
CCc1ccc(N2CC34C=CC(O3)C(C(=O)OC)C4C2=O)cc1 (configuration not stated)	4µM*[single pt active]	-14%	6%	>57
COCCn1cc(C(=O)NCc2cccs2)c2c3ccccc3n(C)c2c1=O	81%	10%	9%	>57
O=C(O)[C@@H](Br)[C@H](Br)C(=O)O	-14%[5.75 µM]	-17%[8 µM]	-2%[5.75 µM]	>57
CC(C)(C)c1onc(OCP(=O)(O)O)c1C[C@@H](N)C(=O)O	-9%	-4%	-3%	>57
Cn1c(C(=O)N2CCN(c3ccc(Cl)cc3)CC2)cc2c(=O)n(C)c3ccccc3c21	4µM*[single pt active]	-25%	10%	>57
CCCC(c1cc(C(C)(C)C)c(O)cc1C)c1cc(C(C)(C)C)c(O)cc1C	4µM*[single pt active]	?	-2%[5.75 µM]	>57
CC(C)N(CCCNC(=O)CC1Oc2ccccc2NC1=O)Cc1ccccc1 (configuration not stated)	4µM*[single pt active]	-14%	12%	>57
Clc1ccccc1C(Nc1cnccn1)Nc1cnccn1	-10%[5.75 µM]	7%[8 µM]	-1%[5.75 µM]	>57
COc1ccccc1OCCCCNC(C)(C)C	-8%	-16%	7%	>57
CC1(C(=O)NCCCNc2ncc(C(F)(F)F)cc2Cl)C=CC2(CCCCC2)N1C(=O)c1ccccc1 (configuration not stated)	8%	25µM*	11%	nt
COc1ccccc1S(=O)(=O)Cc1ccc(C(=O)NC2CCCCC2)o1	12%	-9%	-1%	>57
Cc1ccc(C)c(NC(=O)c2nnn(Cc3ccccc3)c2N)c1	-12%	-8%	24%	>57
C[C@H](Cc1ccc(O)c(O)c1)[C@@H](C)Cc1ccc(O)c(O)c1	-24%	16µM*!	-5%	>57
CCOC(=O)CSCc1nc(-c2ccc(Cl)cc2)oc1C	4µM*[single pt active]	?	25%	>57
Cc1ccc(-c2cc(C(=O)Nc3cc(C)on3)c3ccccc3n2)c(C)c1	4µM*[single pt active]	?	11%	>57
CCOc1ccccc1CNC(=O)c1cc2occc2n1C	10µM*[single pt active]	-28%	?	>57
COc1cccc(C2CC(c3ccc(F)cc3)Nc3nc(N)nn32)c1 (configuration not stated)	2.5µM*[single pt active]	-1%	11%	>57
FC(F)(F)c1ccccc1Cl	-8%	-2%	11%	nt
C[N+](C)(C)c1nc(N)nc2c1ncn2[C@H]1O[C@@H](CO)[C@@H](O)[C@H]1O	-2%[5.75 µM]	11%[8 µM]	-4%[5.75 µM]	>57
COC(=O)/C=C\c1cc(O)ccc1O	5%	?	-2%	>57
Cn1c(C(=O)N2CCN(c3ccc(F)cc3)CC2)cc2c(=O)n(C)c3ccccc3c21	10%	-2%	10%	>57
O=C(O)c1cc[c]([Hg][S]c2ncnc3nc[nH]c23)cc1	-2%[5.75 µM]	-5%[8 µM]	-7%[5.75 µM]	0.86*
SMILES	AmpC nodet inh	LT uptake inh	AmpC det inh	SmPrx2 inh
CN(C)CCn1nnnc1SCC1=C(C(=O)O)N2C(=O)[C@@H](NC(=O)Cc3csc(N)n3)[C@@H]2SC1	0%[12.8 µM]	-13%[3.58 µM]	-4%[12.8 µM]	>57
COc1cccc(Cn2nnc(C(=O)Nc3cc(Cl)ccc3OC)c2N)c1	-22%	?	12%	>57
OC[C@@H]1O[C@@H](n2cnc3c(NC4CCCC4)ncnc32)[C@@H](O)[C@H]1O	12%	-2%	-4%	>57
O=C(Oc1cccc(-n2cnnn2)c1)c1sc2ccccc2c1Cl	13µM*[single pt active]	-6%	-3%	>57
NCC[C@H]1CCC[C@H](CCN)N1	-6%	10%	-2%	>57
c1ccc2sc(C3(N4CCCCC4)CCCCC3)cc2c1	27%	25µM*	-3%	>57
COc1ccc(C)cc1NC(=O)c1nnn(Cc2cccc(F)c2)c1N	3.2µM*[single pt active]	-6%	15%	nt
Cc1ccccc1CNc1ncnc2c1ncn2[C@@H]1O[C@@H](CO)[C@H](O)[C@@H]1O	2%	?	-3%	>11

From PubChem BioAssay
